# Measurements taken from PubChem BioAssay (NCI).
# Where “and” joins values, the source holds several entries; their conditions need not be identical. Equal entries are not always repeated. Compounds without any hit were thinned out: in the full panel of roughly 83,000, 20% have a hit.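 Testing used 96-well plates and a 48-hour single-concentration exposure. Example: -40 means 40% of the starting cells died.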 Calls of active or inactive are those of the source. How the source made its calls: active means growth percent below 10; inactive means the rest.
# Assays:
# Assay in all cases: NCI-60 one-dose screen, 48 h (100 = growth as untreated, 0 = no growth, -100 = all killed)
# Details in all cases: 10 µM unless noted
# HCT-15 colon = test system: HCT-15 colon
# HT29 colon = test system: HT29 colon
# SNB-75 CNS = test system: SNB-75 CNS
# U251 CNS = test system: U251 CNS
# PC-3 prostate = test system: PC-3 prostate
# SK-MEL-5 melanoma = test system: SK-MEL-5 melanoma
# UACC-62 melanoma = test system: UACC-62 melanoma
# LOX IMVI melanoma = test system: LOX IMVI melanoma
# SK-MEL-28 melanoma = test system: SK-MEL-28 melanoma
# SNB-19 CNS = test system: SNB-19 CNS
SMILES,growth (HCT-15 colon),growth (HT29 colon),growth (SNB-75 CNS),growth (U251 CNS),growth (PC-3 prostate),growth (SK-MEL-5 melanoma),growth (UACC-62 melanoma),growth (LOX IMVI melanoma),growth (SK-MEL-28 melanoma),growth (SNB-19 CNS)
CCNC(=O)Oc1ccc(/C(=C(/C)Cc2ccc(OC)cc2)c2ccc(OCCN(CC)CC)cc2)cc1,2.84% (active),-42.2% (active),80.8% (inactive),33.9% (inactive),56.5% (inactive),-97.1% (active),-16.4% (active),-75.2% (active),-60% (active),
COC(=O)c1[nH]nc(OC)c1C1(C(C#N)c2nc3ccccc3s2)CCCc2ccccc21 (stereo not drawn),102% (inactive),95.8% (inactive),86.4% (inactive),96.5% (inactive),79.5% (inactive),,79.6% (inactive),95% (inactive),78.9% (inactive),96.7% (inactive)
O=C(N=Nc1c(O)[nH]c2ccccc12)Nc1ccccc1Cl,68.1% (inactive),101% (inactive),82% (inactive),92.2% (inactive),92.5% (inactive),87.6% (inactive),78.8% (inactive),96.5% (inactive),105% (inactive),
Fc1ccccc1-c1cnn2cc(-c3ccccc3)cnc12,90.5% (inactive),105% (inactive),81.7% (inactive),98.9% (inactive),88.5% (inactive),101% (inactive),91.5% (inactive),98.7% (inactive),113% (inactive),
S=c1nc(CS)[nH]c2ccccc12,93.2% (inactive),101% (inactive),86.7% (inactive),96.7% (inactive),93.9% (inactive),95.7% (inactive),90.6% (inactive),91% (inactive),105% (inactive),
CCOC(=O)N(O)c1ccc(/C=C/c2ccccc2)cc1,69.8% (inactive) and 72.3% (inactive),66.8% (inactive) and 53.7% (inactive),93.6% (inactive) and 96.4% (inactive),54.6% (inactive) and 58.1% (inactive),55% (inactive) and 67.5% (inactive),66.2% (inactive) and 57.1% (inactive),29.4% (inactive) and -29.2% (active),60.2% (inactive) and 58.5% (inactive),103% (inactive) and 108% (inactive),
COc1ccc(-c2nc(Cl)c3c(C)nn(-c4ccc(F)cc4)c3n2)cc1,110% (inactive),98.3% (inactive),104% (inactive),96.5% (inactive),89.6% (inactive),100% (inactive),100% (inactive),101% (inactive),110% (inactive),
O=C(NCc1ccc(Cn2c(=O)sn(-c3ccc(Cl)cc3)c2=O)cc1)OCc1ccc2c(Cl)cc(Cl)c(O)c2n1,15.7% (inactive),111% (inactive),69% (inactive),36.3% (inactive),35.5% (inactive),33% (inactive),33.4% (inactive),31.6% (inactive),47% (inactive),
O=C(NNc1ccccc1)c1ncc[nH]1,34.8% (inactive),54.9% (inactive),85.2% (inactive),78.6% (inactive),71.9% (inactive),85% (inactive),10.9% (inactive),1.27% (active),40.7% (inactive),
COc1ccc(C/C(C)=C(/c2ccc(OCCN3CCCC3)cc2)c2ccc(OC(=O)NCc3ccccc3)cc2)cc1,61.4% (inactive),18.6% (inactive),71.1% (inactive),67.1% (inactive),67.3% (inactive),77.8% (inactive),84.8% (inactive),84.4% (inactive),84.7% (inactive),
O=C1/C(=C/c2ccc(-c3cccc(C(F)(F)F)c3)o2)SC(=S)N1CCc1ccc(O)cc1,68.6% (inactive),80.4% (inactive),56.7% (inactive),87.2% (inactive),62.6% (inactive),90.1% (inactive),59% (inactive),68.7% (inactive),95.8% (inactive),
Clc1ccc(Nc2nc(Nc3ccc(Cl)cc3)nc(Nc3ccc(-c4cc(-c5cccc(Cl)c5)on4)cc3)n2)cc1,89.8% (inactive),105% (inactive),99.4% (inactive),79% (inactive),86.7% (inactive),88% (inactive),105% (inactive),79.4% (inactive),108% (inactive),
Clc1ccc(/C=N\N2CCCCCC2)cc1,95.7% (inactive) and 92.9% (inactive),101% (inactive) and 84.9% (inactive),100% (inactive) and 110% (inactive),92.3% (inactive) and 98.5% (inactive),105% (inactive),98.2% (inactive) and 106% (inactive),92.1% (inactive) and 104% (inactive),102% (inactive),104% (inactive) and 107% (inactive),
C#CCOCC1CN(C)C(=O)O1 (stereo not drawn),98.1% (inactive),99.5% (inactive),,103% (inactive),109% (inactive),114% (inactive),112% (inactive),105% (inactive),110% (inactive),107% (inactive)
O=C1C(N2CCOCC2)=C(I)C(=O)c2ncccc21,67.1% (inactive),102% (inactive),,61.9% (inactive),79.4% (inactive),,69.5% (inactive),43.4% (inactive),96.6% (inactive),73% (inactive)
CC(C)(C)c1cc(C(C)(C)c2ccccc2)cc(Cc2cc(C(C)(C)c3ccccc3)cc(C(C)(C)C)c2O)c1O,95.8% (inactive),93.3% (inactive),,94.3% (inactive),74.9% (inactive),97.4% (inactive),92.3% (inactive),89.5% (inactive),106% (inactive),106% (inactive)
C[C@]12CCc3c(ccc4cc(O)ccc34)[C@@H]1C[C@H](O)[C@@H]2O,108% (inactive),102% (inactive),,101% (inactive),78.5% (inactive),102% (inactive),88.6% (inactive),93.3% (inactive),110% (inactive),95% (inactive)
C=C1C(=O)O[C@@H]2[C@H]3[C@H](COC(C)=O)[C@@H](OC(C)=O)C[C@H]3C(=C)[C@@H](O)C[C@@H]12,91.5% (inactive),89.6% (inactive),,89.9% (inactive),88.9% (inactive),89.2% (inactive),85% (inactive),93% (inactive),106% (inactive),93.7% (inactive)
C/C(=C(\c1ccc(OCCN2CCOCC2)cc1)c1ccc(OC(=O)C2CCCCC2)cc1)c1ccc(Cl)cc1,97.7% (inactive),76.3% (inactive),,99.5% (inactive),68.2% (inactive),91.6% (inactive),87.9% (inactive),102% (inactive),99.1% (inactive),100% (inactive)
Cc1ccccc1SSc1ccccc1C,17.9% (inactive),23.6% (inactive),,87.6% (inactive),66.7% (inactive),89.6% (inactive),78.8% (inactive),72% (inactive),121% (inactive),84.2% (inactive)
Nc1nc(N)c2c(n1)NC(c1ccc(Cl)cc1)CC(c1cccc(Nc3ccncc3)c1)=N2 (stereo not drawn),71.5% (inactive),21% (inactive),,34.6% (inactive),38.2% (inactive),52.1% (inactive),69.2% (inactive),25.4% (inactive),72.2% (inactive),61.8% (inactive)
C=CCOc1ccc(/C=C2\SC(=S)N(CCc3ccc(O)cc3)C2=O)cc1,82.9% (inactive),88.4% (inactive),,86% (inactive),90.4% (inactive),94.4% (inactive),73.8% (inactive),-71.2% (active),110% (inactive),93.3% (inactive)
CCOC(=O)c1ccc(Nc2ncnc3c2cnn3-c2cccc(F)c2)cc1,102% (inactive),103% (inactive),,98% (inactive),97.3% (inactive),101% (inactive),92.6% (inactive),93.2% (inactive),110% (inactive),96.9% (inactive)
COc1ccc(C(c2cc(OC)c(OC)c(OC)c2)n2ccnc2)cc1O (stereo not drawn),7.7% (active),5.94% (active),,15.5% (inactive),20.7% (inactive),-12.9% (active),36.5% (inactive),25.7% (inactive),62.9% (inactive),30.5% (inactive)
CCCN1C(=O)/C(=c2\sc3n(c2=O)C2C(NN=3)N(CC)C(=O)N2CC)c2ccccc21 (stereo not drawn),12.5% (inactive),3.33% (active),,17.6% (inactive),32.9% (inactive),14.3% (inactive),24.7% (inactive),17.1% (inactive),48.1% (inactive),27.7% (inactive)
CONC1=Nc2cc(NC(N)=NCc3ccccc3)c(N(C)C3CCCCC3)cc2OC1,101% (inactive),29.5% (inactive),,53.1% (inactive),51.1% (inactive),74.9% (inactive),70.1% (inactive),50.2% (inactive),87.9% (inactive),68.8% (inactive)
